TDP1 cell noCPT – qHTS for Inhibitors of human tyrosyl-DNA phosphodiesterase 1 (TDP1): qHTS in cells in absence of CPT. hit rate 15% among 420,000. DT40 Tdp1-/- hTDP1 cells, no CPT, ATP luminescence, 48 h. Potency, µM (highest dose often 46.2 µM), for inactives: top-dose activity change, negative = growth inhibition, usual class: inhibitors; also: potency is read from the fitted curve at half-maximal effect; nearly all actives have a fitted effect of over 55% in size
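Readout: luminescence from CellTiter-Glo after 30 min in the dark at RT. Cells: DT40 Tdp1-/- with stable hTDP1, 400/well. Exposure: compounds alone, ≥48 hr, 37 °C.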
DT40 TDP1 CPT – DT40-hTDP1 cell growth loss with CPT; Potency, µM (series often up to 46.2 µM), for the others: at the highest dose activity change, negative = growth inhibition, most hits filed as inhibitors; hit rate 12% among 420,000; chicken DT40 Tdp1-/-;hTDP1 cells + 20 nM CPT, ATP luminescence, 48 h; also: potency is read from the fitted curve at half-maximal effect; nearly all actives have a fitted effect of over 55% in size
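Cell growth measured by CellTiter-Glo luminescence after a minimum 48 h, 37 C compound exposure with 20 nM CPT in Tdp1-knockout DT40 cells stably expressing hTDP1, seeded 400/well; qHTS titration format.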
IL1B secr inh – blocks inflammasome-driven IL-1 beta release | hit rate 4.7% among 360,000 | activity change, % at 57.5 µM | THP-1 LPS/ATP IL-1B secretion, AlphaLISA, 16 h; hits give low values | AID 743279; in the data active = activity change below about -50%; inconclusive = mostly about -30% to -49%
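THP-1 cells pretreated 1 hr with compounds (up to 57.5 uM final), then stimulated with LPS (250 ng/mL final) plus ATP (1.25 mM final); secreted IL-1B measured by AlphaLISA after 16 hr, decreased signal indicating inhibition.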
ELG1 repair inh – blocks ELG1-dependent DNA repair in HEK293T cells. HEK293T ELG1-luciferase reporter, luminescence, 16 h; DNA damage induced by 5-fluorouridine. Potency, µM (highest dose often 46.1 µM), for inactives: at the top dose activity change, negative = inhibition, most hits filed as inhibitors. hit rate 2.3% among 330,000. AID 504467; also: potency is read from the fitted curve at half-maximal effect; nearly all actives have a fitted effect of over 55% in size
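Reporter activity after DNA damage by 5-fluorouridine is monitored. Compound-treated cells incubate 16 hr at 37 °C, then ONE-Glo is added for 30 min before luminescence reading.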
Giardia killer – kills Giardia lamblia | Giardia lamblia trophozoite viability | activity change, % at 7.66 µM, hits read low | hit rate 0.15% among 340,000; in the data active = activity change below about -80%; inconclusive = between about -30% and that limit;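 also: parasites exposed to compound for two days anaerobically before the ATP read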
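Trophozoites 100 cells/well + cpd; 48 hrs, 37 deg C, anaerobic. ATPLite 1-Step added, 15-30 min RT, luminescence read (ATP-based viability).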
TDP1 inh – inhibitors of human tyrosyl-DNA phosphodiesterase TDP1 | Potency, µM (highest dose often 130 µM), for inactives: top-dose activity change, negative = inhibition, hits mostly inhibitors | AID 485290 | Q9NUW8 | recombinant TDP1, AlphaScreen DNA substrate cleavage | hit rate 0.28% among 350,000; also: potency is read from the fitted curve at half-maximal effect; nearly all actives have a fitted effect of over 40% in size
Target sequence (Q9NUW8 whole entry, looked up): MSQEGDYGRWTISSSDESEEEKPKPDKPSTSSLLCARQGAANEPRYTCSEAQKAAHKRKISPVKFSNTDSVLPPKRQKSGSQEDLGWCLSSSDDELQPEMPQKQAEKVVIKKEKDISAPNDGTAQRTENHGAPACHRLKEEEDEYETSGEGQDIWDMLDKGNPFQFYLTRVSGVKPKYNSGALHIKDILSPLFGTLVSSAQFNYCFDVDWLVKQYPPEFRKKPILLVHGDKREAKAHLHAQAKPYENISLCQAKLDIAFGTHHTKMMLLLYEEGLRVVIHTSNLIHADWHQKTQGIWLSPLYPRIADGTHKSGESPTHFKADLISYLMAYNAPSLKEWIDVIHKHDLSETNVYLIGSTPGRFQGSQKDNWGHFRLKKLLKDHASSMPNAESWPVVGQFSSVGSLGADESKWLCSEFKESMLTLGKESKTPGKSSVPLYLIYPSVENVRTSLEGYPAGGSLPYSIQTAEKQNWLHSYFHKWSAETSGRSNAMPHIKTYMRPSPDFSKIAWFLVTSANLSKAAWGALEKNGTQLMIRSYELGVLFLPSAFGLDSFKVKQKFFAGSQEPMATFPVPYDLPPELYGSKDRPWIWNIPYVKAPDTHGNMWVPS
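Steps: enzyme plus compound, 15 min RT; add biotin/phosphotyrosine-FITC oligonucleotide (15 nM final), react 5 min; add donor/acceptor beads (10 ug/ml final), 10 min; read AlphaScreen. Tdp1 at 1 nM final.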
Starred values were filed as active, the others as inactive; i = inactive; ? = inconclusive; . = no result shown; [ ] = dose if it differs, or a comment. Rows were chosen to be rich in hits. Some 19% of all compounds tested hit in one or more screens of this group. Unless noted, calls follow the shape of the dose curve; as a rule, active = well fitted curve in the direction sought with a large enough effect; inconclusive = small, poorly fitted or top-dose-only effect, or another doubt; inactive = no such curve, though single readings can be large; an effect the other way counts as inactive or inconclusive. % is scaled to controls: 0 for no effect and ±100 for the full control effect.

SMILES	TDP1 cell noCPT	DT40 TDP1 CPT	IL1B secr inh	ELG1 repair inh	Giardia killer	TDP1 inh
O=C(O)c1cccc(NS(=O)(=O)c2ccc(Cl)c(C(=O)Nc3cccc([N+](=O)[O-])c3)c2)c1	3%	4%	11	.	5	.
COc1ccc(-c2cc(C(=O)NCc3ccco3)c3ccccc3n2)cc1	?	?	0	?	-14	.
Cc1cccn2c(=O)c3cc(C(=O)N4c5ccccc5CC4C)n(C)c3nc12 (centres undefined)	16µM*	18µM*	58	5%	-3	2%
COc1ccc(CNC(=O)C2CCN(c3nnc(-n4c(C)ccc4C)s3)CC2)c(OC)c1	16µM*	?	.	.	.	8%
COc1ccc(C2CC(c3cccs3)=NN2C(=O)c2ccc(Br)o2)cc1 (centres undefined)	?	23µM*	-5	2%	6	0%
COc1ccc(C2CC(c3cccc(C)c3)n3nc(N)nc3N2)cc1 (centres undefined)	-3%	?	-11	?	15	-11%
Cc1ccccc1Oc1ccc2c(c1)[C@@H]1C[C@H]3[C@@H](C(=O)N1CC2)[C@H](C)ON3C	23µM*	16µM*	57	.	27	.
CCc1ccc(OCC(=O)N(Cc2ccco2)Cc2ccco2)cc1	21µM*	?	.	.	.	7%
COC(=O)[C@@]1(Cc2ccccc2)[C@H]2C(=O)N(C)C(=O)[C@H]2[C@H]2CN=C(SCc3ccc(Cl)cc3)N21	12µM*	13µM*	0	-2%	10	1%[56.1 µM]
O=C1Nc2ccccc2CCC1Sc1nnc(-c2ccc(Cl)cc2)s1 (centres undefined)	29µM*	?	-5	?	-4	0%
CN(CC(=O)Nc1ccc(Cl)c(C(F)(F)F)c1)C(=O)/C=C/c1ccco1	18µM*	18µM*	i	0%	-17	-3%
C[C@]12CC[C@@H]3c4ccc(O)cc4CC[C@H]3[C@@H]1C[C@@H](O)[C@@H]2O	-16%	?	15	-4%	6	-3%
N/C(=N\O)c1ccc(NC(=O)c2ccc(Br)o2)cc1	?	18µM*	-2	?	-3	1%
Cc1ccc(CN2C(=O)CCC2C(=O)N2CCN(c3ccc(F)cc3)CC2)cc1 (centres undefined)	-12%	-19%	0	-6%	13	3%
COc1ccc(Oc2cnn(-c3ccccc3)c(=O)c2Br)cc1	?	?	-63*	18%	?	-3%
O=C(CN(C1CCCCC1)S(=O)(=O)c1ccccc1)NCC1CCCO1 (centres undefined)	-2%	3%	1	5%	-5	2%
O=C(C(O)c1ccccc1)N1CCN(S(=O)(=O)c2ccc(OC(F)(F)F)cc2)CC1 (centres undefined)	-20%	-6%	0	.	.	.
Cc1c(NC(=O)C(C)OC(=O)c2ccc([N+](=O)[O-])s2)c(=O)n(-c2ccccc2)n1C (centres undefined)	16µM*	23µM*	34	-25%	2	6%
CSc1ccc(CCNC(=O)c2ccc(CS(=O)(=O)c3ccc(Br)cc3)o2)cc1	21µM*	23µM*	.	.	.	0%
CCCn1c(SCC(=O)Nc2nc3c(s2)CCCC3)nc2c1c(=O)n(C)c(=O)n2C	15µM*	12µM*	16	?	-11	7%
Cc1cc(C)c(NC(=O)Cn2nc(-c3ccncc3)ccc2=O)c(C)c1	?	-23%	.	.	.	2%
[N-]=[N+]=NCC1OC(n2cnc3c(=O)[nH]c(N)nc32)C(O)C1O (centres undefined)	15%	-1%	.	.	.	9%[56.1 µM]
Cc1ccc(N2C(=O)C3C(C2=O)C2C=CC3C23CC3)c([N+](=O)[O-])c1 (centres undefined)	-3%	20%	17	3%	-1	2%
COc1ccc(S(=O)(=O)N/N=C(/C)c2ccncc2)c(OC)c1	9%	?	?	3%	3	3%
Cc1ccc(S(=O)(=O)NCCOc2cc(C)ccc2C)cc1	-21%	?	46	3%	31	2%
SMILES	TDP1 cell noCPT	DT40 TDP1 CPT	IL1B secr inh	ELG1 repair inh	Giardia killer	TDP1 inh
O=C(C1CC(=O)N(c2ccc3c(c2)OCCO3)C1)N1CCN(c2ccccc2)CC1 (centres undefined)	-28%	-27%	-16	-12%	15	-9%
CCOC(=O)Cc1csc(N/N=C\c2ccccc2OC)n1	-16%	-18%	39	13%	20	5%
CNC(=O)COc1ccccc1C(=O)Nc1ccccc1	8%	28%	.	.	.	.
O=C(CCl)Nc1cccc(S(=O)(=O)NC2=NCCCCC2)c1	5.2µM*	3.7µM*	-99*	?	-18	1%
CCOC(=O)c1cccc(NC(=O)N2CC=C(c3c[nH]c4ccccc34)CC2)c1	21µM*	?	.	.	.	0%
CCN(C(=O)CSc1nc(-c2ccc(C(C)C)cc2)no1)c1cccc(C)c1	?	15µM*	.	.	.	0%
Cc1cc(C)cc(NC(=O)C2CCN(c3nnc(-n4c(C)ccc4C)s3)CC2)c1	?	-75%	.	.	.	5%
CCc1ccc(Nc2nnc(SCC(=O)Nc3cccnc3Cl)s2)cc1	-2%	-6%	21	-21%	-18	-8%
CCCS(=O)(=O)N1CCN(CC2CC3C=CC2C3)CC1 (centres undefined)	5.8µM*	-8%	21	-2%	27	-4%
COc1cc(OC)cc(-c2c(-c3ccc(F)cc3)c3cc(-c4cnc(OC)nc4)ccc3n2C)c1	13µM*	16µM*	6	?	-19	1%
CC1CCCCN1C(=O)c1ccc2c(c1)N(Cc1cccc(Cl)c1)C(=O)c1ccccc1S2=O (centres undefined)	21µM*	?	.	.	.	4%
CS(=O)(=O)c1ccccc1NC(=O)COc1ccccc1C(=O)Nc1ccccc1	11µM*	11µM*	.	.	.	.
Cc1ccc(C(=O)Nc2ccc(C)c(S(=O)(=O)Nc3ccccc3Cl)c2)s1	?	?	-62*	21µM*	19	0%
Cc1ccc(NC(=O)C(Nc2ccccc2)c2ccccc2)cc1 (centres undefined)	-1%	0%	-11	4%	5	0%
CC(NC(=O)COC(=O)c1c[nH]c2ccccc12)c1ccccc1 (centres undefined)	?	-21%	-25	?	32	2%
Cc1cccc(Cn2c(C)c(CNC3CCCCCC3)c(C(=O)O)c2C)c1	-19%	-22%	.	.	.	0%
Cn1ccc(C(=O)NCC2CCC3(CCN(Cc4ccc(F)cc4F)CC3)O2)n1 (centres undefined)	-6%	-12%	.	.	.	.
O=C(NCC(c1ccco1)N1CCc2ccccc2C1)c1cccc(F)c1 (centres undefined)	-19%	-12%	3	3%	-1	.
O=C(Nc1cccc(Cl)c1)NC1CCN(C2CCCCC2)C1 (centres undefined)	?	-3%	-9	0%	-8	.
O=C(Nc1nc(-c2cccs2)cs1)c1ccc([N+](=O)[O-])o1	21µM*	?	-90*	-1%	-82*	0%
Nc1nc2ccccc2n1Cc1ccc(Cl)c(Cl)c1	?	?	-92*	-18%	-27	.

Assay outcomes as filed in PubChem BioAssay.
